In the library only some 2.9% were active in any assay of this set; here they are far more common.
Cardio protect – myocardial damage modulation in H9c2 cells. H9c2 cardiomyocytes, H2O2 injury protection, ATPLite, 2 h. protection from H2O2 cell death, % at 20 µM. 360,000 tested, 0.63% active. AID 588492;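 active = compounds giving at least 50% protection of heart cells from peroxide-induced death in the single-dose screen, raw or plate-pattern-corrected value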
APOBEC3A inh – inhibitors of human APOBEC3A DNA deaminase; P31941; recombinant A3A, FAM/TAMRA ssDNA deamination fluorescence; inhibition, % at 20 µM; 330,000 tested, 0.41% active; AID 493011;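 active = at least 40% inhibition at 20 µM here, with at most 30% in a related deaminase screen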
Target sequence (P31941 whole entry, looked up): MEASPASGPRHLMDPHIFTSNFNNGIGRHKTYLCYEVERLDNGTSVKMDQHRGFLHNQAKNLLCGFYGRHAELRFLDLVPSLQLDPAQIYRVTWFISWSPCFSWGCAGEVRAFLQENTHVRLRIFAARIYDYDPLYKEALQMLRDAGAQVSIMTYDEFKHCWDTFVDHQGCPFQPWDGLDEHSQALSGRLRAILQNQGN
NadD inh – inhibitors of Staphylococcus aureus NadD | purified NadD enzyme, colorimetric absorbance read-out | inhibition, % at 20 µM | 360,000 tested, 0.78% active | AID 602399; in the data active = inhibition above about 26%
PfG6PD inh – PfG6PD (Plasmodium falciparum) enzyme inhibition; PfGluPho enzyme, NADPH resazurin-diaphorase fluorescence; inhibition, % at 20 µM; 350,000 tested, 0.78% active;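 active = inhibition reaching at least a set limit at 20 µM in the primary screen, cut at about 59% in these data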
TAG inh – reduces triacylglycerol accumulation in H9c2 cells; Nile Red lipid (TAG) fluorescence; cells loaded with 200 µM oleic acid; inhibition, % at 12.5 µM; 230,000 tested, 0.66% active; AID 651582;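 active = pattern-corrected inhibition of lipid staining of at least 50% with the nuclear-stain viability signal not falling by more than 50%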
APOBEC3G inh – blocks human APOBEC3G single-stranded DNA deamination; Q9HC16; recombinant A3G, ssDNA deamination FAM/TAMRA fluorescence; inhibition, % at 20 µM; 330,000 tested, 0.28% active; AID 493012;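 active = inhibition of at least 40% at 20 µM, with no more than 30% in the related APOBEC3A deaminase screen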
TAG conf – confirmation of triacylglycerol accumulation inhibitors; shares compounds with TAG inh; H9c2 lipid accumulation, Nile Red fluorescence; cells loaded with 200 µM oleic acid; inhibition, % at 12.5 µM; 990 tested, 71% active;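 active = mean inhibition across replicates of 40% or more; inactive = mean inhibition below 40%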
Large screens that a line does not name were inactive (follow-up assays come after a bar, where shown).

Nc1ncnc2c1ncn2[C@@H]1O[C@H](CO)C[C@H]1O	none
O=C(NCc1ccccc1)c1cccc(NC(=O)C2CC2)c1	none (no result: APOBEC3A inh, APOBEC3G inh)
CC(C)C[C@H]1CN([C@@H](CC(C)C)CN2CCC[C@H]2CN2C(=O)C(=O)NC[C@@H]2Cc2ccc(O)cc2)C(=O)C(=O)N1CC1CCCCC1	none (no result: Cardio protect, APOBEC3A inh, PfG6PD inh, TAG inh, APOBEC3G inh)
O=C(Nc1ccc(Cl)cc1)c1csc([C@@H]2C[C@H](O)[C@@H](CO)O2)n1	TAG inh 54 (no result: APOBEC3A inh, PfG6PD inh, APOBEC3G inh) | TAG conf inactive
COc1cc2nc(N3CCN(c4cc(C)ccc4C)CC3)nc(N)c2cc1OC	none (no result: TAG inh)
COc1cc(NC(=O)c2cc(-c3ccccc3)on2)cc(OC)c1OC	none (no result: TAG inh)
Nc1c(C(=O)NC2CCCC2)c2nc3ccccc3nc2n1/N=C/c1cccnc1	TAG inh 69 | TAG conf 72
CC(Sc1nc2ccccc2c(=O)n1CC1CCCO1)C(=O)N(C)c1ccccc1 (stereo unspecified)	none
CCN1C(=O)[C@@H]2[C@H](C1=O)[C@@H]1C(=O)Nc3ccccc3C(=O)N1[C@@H]2c1ccc(OC)cc1	none
Nc1ncnc2c1ncn2C1C=C(CO)C(O)C1O (stereo unspecified)	TAG inh 75 (no result: APOBEC3A inh, APOBEC3G inh) | TAG conf 76
CCOC(=O)C1C(=O)C=C(/C=C/c2ccc(N(C)C)cc2)CC1c1ccccc1 (stereo unspecified)	none (no result: TAG inh)
COc1ccc(-c2nc(-c3ccccc3)c(-c3cc([N+](=O)[O-])ccc3C)[nH]2)cc1OC	TAG inh 50 | TAG conf 58
CCOC(=O)c1c(NC(C)=O)sc2c(OCC(O)CN(CC)CC)c(Br)ccc12 (stereo unspecified)	TAG inh 69 | TAG conf 47
c1ccc2c(c1)NC(c1ccncc1)n1c-2nc2ccccc21 (stereo unspecified)	TAG inh 53 | TAG conf inactive
Cc1ccc(N=C2NC(=O)/C(=C\c3ccco3)S2)cc1	none
Cc1cc(C)c[n+](-c2[nH]c(=O)sc2/C=N/NC([S-])=Nc2ccccc2)c1	none (no result: TAG inh)
Cc1noc(C)c1-c1ccc2ncnc(NCC3CCCCN3C)c2c1 (stereo unspecified)	TAG inh 62 | TAG conf 51
COc1ccc(-c2cc3nc(-c4ccccc4)cc(N4CCN(C(=O)c5ccccc5)CC4)n3n2)cc1	TAG inh 52 (no result: APOBEC3A inh, APOBEC3G inh) | TAG conf 42
Cc1sc(NC(=O)c2cccc([N+](=O)[O-])c2)c(C(N)=O)c1-c1ccc(C(C)(C)C)cc1	TAG inh 82 | TAG conf inactive
CSc1ccccc1NC(=O)COC(=O)c1ccc(-n2nc(C)cc2C)cc1	none
CCCCCc1cc(=O)oc2c(C(CCN3CCCC3)c3cc(OC)c(OC)c(OC)c3)c(OC)cc(OC)c12 (stereo unspecified)	TAG inh 94 | TAG conf 77
CCOc1ncccc1C(=O)OCC(=O)NC1CCCCCC1	none
CC(C)CCNCC(O)CON=C1c2ccccc2-c2ccccc21 (stereo unspecified)	TAG inh 64 | TAG conf 42
O=C(CN1C(=O)C2CCCCC2C1=O)Nc1cc([N+](=O)[O-])ccc1F (stereo unspecified)	none
Oc1cc2ccccc2cc1-c1n[nH]c(=S)n1Cc1ccco1	none
O=C(CSc1ncccn1)N/N=C/c1cccc([N+](=O)[O-])c1	none (no result: TAG inh)
Cc1ccc2oc(NC3=NC4(CCCC4)C4=C(CCCC4=O)N3)nc2c1	TAG inh 55 (no result: APOBEC3A inh, PfG6PD inh, APOBEC3G inh) | TAG conf 62
CCn1c(CSc2nc3ccccc3s2)nnc1SCC(=O)c1ccc(Cl)cc1	none (no result: TAG inh)
O=C(NCCN1CCC(n2c(=O)[nH]c3ccccc32)CC1)c1ccccc1C(F)(F)F	none (no result: Cardio protect, APOBEC3A inh, PfG6PD inh, TAG inh, APOBEC3G inh)
O=[N+]([O-])c1ccc(-c2cn3nc(-c4ccccc4)c(-c4ccccc4)nc3n2)cc1	TAG inh 87 | TAG conf inactive
COc1cc(C(CCN2CCCC(C)C2)c2c(OC)cc(OC)c3c(-c4ccccc4)cc(=O)oc23)cc(OC)c1OC (stereo unspecified)	TAG inh 74 | TAG conf 78
Cc1cccc2cc(C#N)c(SCC(=O)NNC(=O)Cc3ccccc3)nc12	TAG inh 71 | TAG conf 98
CN1CCN(C(=O)c2ccc(Cc3cn(C)c4ccccc34)nc2)CC1	TAG inh 54 (no result: APOBEC3A inh, PfG6PD inh, APOBEC3G inh) | TAG conf inactive
COc1ccc(N2C(=O)CSC2c2ccc(F)cc2)cc1 (stereo unspecified)	none (no result: TAG inh)
COc1ccc(CN(C)S(=O)(=O)c2nnc(NC(=O)c3ccccc3OC)s2)cc1OC	none (no result: TAG inh)

Screening data as filed in PubChem.
